Shown are actives, neighbours in structure and some others; about 0.39% of the full set was active somewhere.
Apoferritin bind – qHTS Assay for Identification of Novel General Anesthetics; apoferritin/1-aminoanthracene competitive binding, fluorescence; Ferritin light chain (Equus caballus), P02791; actives 0.074% (n = 350,000); AID 485281, 2010; Potency, µM (series often up to 77.5 µM), without a hit: at the top dose activity change, negative = displacement, usual class: inhibitors; note: potency is the fitted concentration of half-maximal effect; % is set by controls: 0 for no effect and ±100 for the full control effect; nearly all actives have a fitted effect of over 20% in size
Target sequence (P02791 2-175 limits assumed): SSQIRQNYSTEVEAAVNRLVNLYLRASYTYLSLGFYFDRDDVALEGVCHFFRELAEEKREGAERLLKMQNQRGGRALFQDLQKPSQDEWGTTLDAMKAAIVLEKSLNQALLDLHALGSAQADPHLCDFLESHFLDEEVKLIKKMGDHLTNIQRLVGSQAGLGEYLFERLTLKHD
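Horse-spleen apoferritin (10 uM) in 50% saturated 1-aminoanthracene in PBS was incubated 10 min at room temperature with compound. Fluorescence (ex 380, em 535 nm) was normalized to free and bound 1-AMA, with concentration-response fitted by a four-parameter Hill equation.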
Mm-Cpn inhibitor – Inhibitors of TCP-1 ring complex (TRiC) of Methanococcus maripaludis (MmCpn): qHTS; Chaperonin Mm-Cpn (Methanococcus maripaludis); purified Mm-Cpn ATPase, ADP Transcreener TR-FRET; Potency, µM (series often up to 76.9 µM), without a hit: at the top dose activity, negative = inhibition, most hits filed as inhibitors; actives 0.031% (n = 330,000); note: potency is the fitted concentration of half-maximal effect; % is set by controls: 0 for no effect and ±100 for the full control effect; nearly all actives have a fitted effect of over 80% in size
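Purified archaeal Mm-CPN (25nM final) preincubated 10 min at 37degC with compound, then 10uM ATP for 30 min at 37degC; ADP measured by HTRF Transcreener TR-FRET; buffer 30 mM TRIS pH 7.4, 100mM KCl, 5mM MgCl2, 1mM DTT.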
CCT chaperon mod – High-Throughput Screening for Modulators of Cytosolic Chaperonin Activity. purified chaperonin ATPase assay, HTRF ADP detection, 30 min. activity change, % (test concentration not listed), hits read low. actives 0.3% (n = 360,000); in the data active = activity change below about -30%; note: % is set by controls: 0 for no effect and ±100 for the full control effect
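ATPase activity: ADP formed was measured by HTRF Transcreener (665/615 nm ratio) after 30 min at 37 deg C with 10 uM ATP. Compounds screened at one 76 uM concentration against 40 or 20 nM TRiC in Tris pH 7.4/KCl/MgCl2/DTT buffer.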
ERG-DNA inh – qHTS for Small Molecule Inhibitors of the ERG Ets/DNA interaction; Transcriptional regulator ERG (Homo sapiens), P11308; AID 624246, 2012; Potency, µM (doses to about 76.9 µM), inactives show at the top dose FP activity, negative = inhibition, most hits filed as inhibitors; actives 0.028% (n = 370,000); fluorescence polarization, His-ERG Ets domain / labelled DNA; active = well fitted inhibition curve with a large enough effect in the polarisation, with a control signal flat; inconclusive = small, poorly fitted or top-dose-only effect, or effect the other way, or a change in a side signal; inactive = no such curve, though single readings can be large or run the other way; the % refers to the polarisation;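 note: polarization taken with two DNA probes labelled with fluorescein and Texas red; potency is the fitted concentration of half-maximal effect; % of control where 0% means no effect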
Target sequence (P11308 whole entry, looked up, the tested form may be a part): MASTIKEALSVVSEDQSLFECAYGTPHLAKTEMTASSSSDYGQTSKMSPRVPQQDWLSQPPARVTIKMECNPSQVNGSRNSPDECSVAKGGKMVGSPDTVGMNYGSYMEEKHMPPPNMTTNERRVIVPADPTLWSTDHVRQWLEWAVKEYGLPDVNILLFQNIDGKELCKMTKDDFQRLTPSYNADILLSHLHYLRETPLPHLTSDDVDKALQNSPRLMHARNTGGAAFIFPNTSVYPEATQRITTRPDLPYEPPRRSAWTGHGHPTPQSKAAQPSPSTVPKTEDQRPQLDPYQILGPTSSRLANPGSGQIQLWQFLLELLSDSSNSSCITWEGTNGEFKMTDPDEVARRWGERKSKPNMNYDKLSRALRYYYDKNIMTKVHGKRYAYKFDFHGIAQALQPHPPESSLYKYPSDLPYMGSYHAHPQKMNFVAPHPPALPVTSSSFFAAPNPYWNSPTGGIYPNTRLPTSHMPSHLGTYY
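His-tagged ERG Ets domain (1 uM in the protein solution; 300mM KCl, 50mM Tris-HCl, 1mM EDTA, 1mM DTT, pH 7.5) received compound, then a probe mix of 5 nM fluorescein-DNA and 100nM Texas-615-DNA. Fluorescence polarization was read for both dyes.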
The depositor's hits bear a star; [ ] = another dose, or the depositor's remark. Unless noted, calls come from the whole dose curve; as a rule, active = well fitted curve in the direction sought with a large enough effect; inconclusive = small, poorly fitted or top-dose-only effect, or another doubt; inactive = no such curve, though single readings can be large; an effect the other way counts as inactive or inconclusive.

How did CN1[C@@H]2CC[C@H]1CC(OC(=O)[C@@H](CO)c1ccccc1)C2 (some centres not stated) do in these assays?
Apoferritin bind: 12%[29.3 µM]

How did CCN(CC)S(=O)(=O)c1cccc(NC(=O)c2cccc(S(=O)(=O)N3CCCC3)c2)c1 do in these assays?
Mm-Cpn inhibitor: -1%; CCT chaperon mod: -56*; ERG-DNA inh: -5%

Results for CSc1nc(N)nc(SCC(=O)C23CC4CC(CC(C4)C2)C3)c1C#N ?
Apoferritin bind: inconclusive; Mm-Cpn inhibitor: -4%; CCT chaperon mod: 1; ERG-DNA inh: 2%

Results for COCCCn1c(=O)cc(C)[nH]c1=S ?
Apoferritin bind: -2%; Mm-Cpn inhibitor: 1%; CCT chaperon mod: -39*; ERG-DNA inh: -1%

What do the screens show for `COc1ccccc1-c1sc2ccccc2c1-c1ccccc1OC`?
Mm-Cpn inhibitor: 56µM*; CCT chaperon mod: -10; ERG-DNA inh: -8%

How did CC(=O)Nc1cccc(NC(=O)c2cccc(Cl)c2)c1 do in these assays?
CCT chaperon mod: 2

Results for C=CCn1cc(CN2CCC(C(=O)Nc3ccc(Oc4cccnc4)cc3)CC2)c(C)n1 ?
Apoferritin bind: inconclusive; Mm-Cpn inhibitor: -1%; CCT chaperon mod: -31*; ERG-DNA inh: -6%

What do the screens show for `COc1ccc(-c2c(-c3ccccc3OC)sc3ccccc23)cc1C=O`?
Mm-Cpn inhibitor: inconclusive; CCT chaperon mod: -4; ERG-DNA inh: 15%

How did CCn1c(CSc2nnc(-c3cccnc3)n2-c2ccccc2C)nc2cc(C(=O)O)ccc21 do in these assays?
Apoferritin bind: 5%; Mm-Cpn inhibitor: -20%

Results for CCCC(C)NS(=O)(=O)c1ccc(OC)c(C)c1 (configuration not stated) ?
Apoferritin bind: 16µM*; Mm-Cpn inhibitor: 1%; CCT chaperon mod: -2; ERG-DNA inh: 5%

Results for COc1cccc(CNC(=O)c2nn(-c3ccccc3Cl)nc2CO)c1 ?
Apoferritin bind: -5%; ERG-DNA inh: -2%

What do the screens show for `CCn1c(Oc2cccc(Br)c2)nc2c1c(=O)n(C)c(=O)n2C`?
Apoferritin bind: -6%; Mm-Cpn inhibitor: 1%; CCT chaperon mod: -44*; ERG-DNA inh: -5%

What do the screens show for `CCc1ccc(/C=C2\SC(=S)N(CCCC(=O)NCCCN3CCOCC3)C2=O)cc1`?
CCT chaperon mod: 2

How did CN(C)C(=O)Nc1ccc(Oc2ccc(Cl)cc2)cc1 do in these assays?
Apoferritin bind: -24%

How did COC(=O)c1ccccc1NC(=O)c1noc2c1CC(C(C)(C)C)CC2 (configuration not stated) do in these assays?
Apoferritin bind: -1%; Mm-Cpn inhibitor: 1%; CCT chaperon mod: -81*; ERG-DNA inh: -20%

Results for CC1(C)Cc2c(c(-c3ccco3)nc3sc4c(NCCCO)ncnc4c23)CO1 ?
Apoferritin bind: -8%; Mm-Cpn inhibitor: -1%; CCT chaperon mod: -42*; ERG-DNA inh: -1%

Results for COc1ccc(NC(=O)CSc2nc3ccccc3n2CC(=O)N2CCCC(C)C2)cc1 (configuration not stated) ?
Apoferritin bind: 0%; ERG-DNA inh: -3%

How did CC(C)(C)c1ccc(OCCC(=O)NC2=NCCS2)cc1 do in these assays?
Apoferritin bind: 13µM*; Mm-Cpn inhibitor: 1%; CCT chaperon mod: -2; ERG-DNA inh: 3%

What do the screens show for `Cc1ccc2c(c1)CCCN2C(=O)c1cc(C)c(C)s1`?
Mm-Cpn inhibitor: -8%; CCT chaperon mod: -33*; ERG-DNA inh: -7%

How did C/C=C1/NN(CCCN2CCN(c3cccc(Cl)c3)CC2)C(=O)N1CCOc1ccccc1 do in these assays?
Apoferritin bind: -11%

What do the screens show for `CC[C@H](C)[C@H](NC(=O)[C@H](Cc1ccc(O)cc1)NC(=O)[C@@H]1CCCN1C(=O)[C@H](CCCCN)NC(=O)[C@@H](N)CCCCN)C(=O)N[C@@H](CC(C)C)C(=O)O`?
Apoferritin bind: 7%

How did COc1ccc2[nH]c(C(=O)Nc3ccc(F)cc3Br)cc2c1 do in these assays?
Apoferritin bind: -8%; Mm-Cpn inhibitor: inconclusive; CCT chaperon mod: -50*; ERG-DNA inh: -3%

Results for COc1ccc(CCNC(=O)Cc2ccc([N+](=O)[O-])cc2)cc1OC ?
Apoferritin bind: -5%; Mm-Cpn inhibitor: 1%; CCT chaperon mod: 2; ERG-DNA inh: -13%

What do the screens show for `COc1ccc2sc(-c3ccccc3OC)c(-c3ccc(OC)c(F)c3)c2c1`?
Mm-Cpn inhibitor: inconclusive; CCT chaperon mod: -2; ERG-DNA inh: -2%

Results for CCOc1cc(C)cc2oc(=O)cc(-c3ccccc3)c12 ?
Apoferritin bind: inconclusive; Mm-Cpn inhibitor: 1%[15.4 µM]; CCT chaperon mod: -3

How did Cc1oc2c(c1C(=O)Nc1ccc(OC(F)(F)F)cc1)C1=NCCN1C=N2 do in these assays?
Apoferritin bind: 0%; ERG-DNA inh: -3%

What do the screens show for `COc1ccc(-c2nc(CCNC(=O)c3c(F)cccc3Cl)cs2)cc1`?
Apoferritin bind: inconclusive; ERG-DNA inh: -2%

Results for CC1(C)C(=O)OC(C(=O)c2ccc(C(C)(C)C)cc2)C(C)(C)C1=O (configuration not stated) ?
Apoferritin bind: 20µM*; Mm-Cpn inhibitor: 1%; CCT chaperon mod: -1; ERG-DNA inh: 5%

How did Cc1cccc(N2CCN(S(=O)(=O)c3cc(C(=O)Nc4ccccc4Cl)ccc3F)CC2)c1C do in these assays?
Apoferritin bind: -15%; ERG-DNA inh: -9%

What do the screens show for `Cc1cccc(NC(=O)c2ccc3nccnc3c2)n1`?
Apoferritin bind: -9%; Mm-Cpn inhibitor: 2%; CCT chaperon mod: -50*; ERG-DNA inh: -6%

How did CCC1CCCCN1C(=O)c1ccc2nc(Cc3ccc(OC)cc3)oc2c1 (configuration not stated) do in these assays?
Apoferritin bind: inconclusive; Mm-Cpn inhibitor: 1%; CCT chaperon mod: -2; ERG-DNA inh: -3%

How did C/C(=C1/SC(=S)N(CCC(=O)O)C1=O)c1ccc(O)cc1 do in these assays?
Apoferritin bind: -17%; Mm-Cpn inhibitor: -2%; CCT chaperon mod: -38*; ERG-DNA inh: inconclusive

How did O=C(O)c1sccc1NC(=O)c1c(Cl)cccc1Cl do in these assays?
Apoferritin bind: 6%; Mm-Cpn inhibitor: 1%; CCT chaperon mod: 0; ERG-DNA inh: -2%

Results for FC(F)Oc1ccc(NC(=S)NCc2nc3ccccc3[nH]2)cc1 ?
Apoferritin bind: -7%; Mm-Cpn inhibitor: 2%; CCT chaperon mod: -37*; ERG-DNA inh: -6%

How did CCC(Cc1ccccc1)NC(=O)Cn1cccc1C(=O)c1ccccc1 (configuration not stated) do in these assays?
Apoferritin bind: -13%; Mm-Cpn inhibitor: -4%; CCT chaperon mod: -42*; ERG-DNA inh: 13%

Assay outcomes as filed in PubChem.
